From the supplement of paper PMC9262897, “Low-cost anti-mycobacterial drug discovery using engineered E. coli” (Nature Communications, 2022)
Where a name gives a salt, the structure may show the parent alone. ± gives the standard deviation of the averaged measurements.

Legend:
Test in all cases: growth (OD600 after 10 h); higher = more growth (less inhibition)
[1] = tested on: E. coli TESEC Alr+ wild-type control; conditions: compound 0.1 mM; raw OD600 reference: median of DMSO wells 0.241, cell-free background 0.041
Procedure: (§1)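 TESEC Mtb Alr E. coli, or the Alr+ wild-type control, in 384-well plates with Prestwick library compounds at 0.1 mM and 1% DMSO, across arabinose induction levels of 1E3 to 1E7 nM. Growth is read as OD600 after 10 h at 37 °C in triplicate biological replicates.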

E. coli TESEC Mtb Alr [2] = conditions: compound 0.1 mM
Procedure: as §1

E. coli TESEC Mtb Asd = conditions: compound 0.1 mM
Procedure: (§2)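 TESEC E. coli strains in which the native enzyme is deleted and replaced by arabinose-inducible Mtb Asd, DapB, CysH or TrpD, each grown in its selective medium. Strains were screened against the Prestwick library at 0.1 mM and 1% DMSO in 384-well format at low and high arabinose induction. Growth is read as OD600 after 10 h in triplicate.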

E. coli TESEC Mtb DapB = conditions: compound 0.1 mM
Procedure: as §2

[3] = tested on: E. coli TESEC Alr+ wild-type control; conditions: compound 0.1 mM; raw OD600 reference: median of DMSO wells 0.49, cell-free background 0.052
Procedure: (§3)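 TESEC Mtb Alr E. coli (ΔaraC ΔtolC ΔentC Δalr ΔdadX, arabinose-inducible Mtb Alr) or the Alr+ wild-type control strain, grown in defined M9-fructose medium without D-alanine in 96-well plates with Prestwick library compounds at 0.1 mM and 1% DMSO. Low Alr induction is 0.1 µM arabinose and high induction is 10 mM arabinose.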

E. coli TESEC Mtb Alr [4] = conditions: compound 0.1 mM; remark: listed apart in the source
Procedure: as §3

[5] = arabinose 1000 nM, raw OD600 reference: median of DMSO wells 0.294, cell-free background 0.041
[6] = arabinose 10000 nM, raw OD600 reference: median of DMSO wells 0.264, cell-free background 0.041
[7] = arabinose 100000 nM, raw OD600 reference: median of DMSO wells 0.201, cell-free background 0.041
[8] = arabinose 1000000 nM, raw OD600 reference: median of DMSO wells 0.193, cell-free background 0.041
[9] = arabinose 10000000 nM, raw OD600 reference: median of DMSO wells 0.146, cell-free background 0.041
[10] = arabinose induction (level): High, raw OD600 reference: median of DMSO wells 0.331, cell-free background 0.041
[11] = arabinose induction (level): Low, raw OD600 reference: median of DMSO wells 0.417, cell-free background 0.041
[12] = arabinose induction (level): High, raw OD600 reference: median of DMSO wells […], cell-free background 0.041
[13] = arabinose induction (level): Low, raw OD600 reference: median of DMSO wells 0.227, cell-free background 0.041
[14] = arabinose 100 nM, raw OD600 reference: median of DMSO wells 0.413, cell-free background 0.052
[15] = arabinose 10000000 nM, raw OD600 reference: median of DMSO wells […], cell-free background 0.052

| Compound | growth [1] | growth (E. coli TESEC Mtb Alr [2]; [5]) | growth (E. coli TESEC Mtb Alr [2]; [6]) | growth (E. coli TESEC Mtb Alr [2]; [7]) | growth (E. coli TESEC Mtb Alr [2]; [8]) | growth (E. coli TESEC Mtb Alr [2]; [9]) | growth (E. coli TESEC Mtb Asd; [10]) | growth (E. coli TESEC Mtb Asd; [11]) | growth (E. coli TESEC Mtb DapB; [12]) | growth (E. coli TESEC Mtb DapB; [13]) | growth [3] | growth (E. coli TESEC Mtb Alr [4]; [14]) | growth (E. coli TESEC Mtb Alr [4]; [15]) |
| --- | --- | --- | --- | --- | --- | --- | --- | --- | --- | --- | --- | --- | --- |
| CCN1C(=O)NC(c2ccccc2)C1=O (stereo not drawn) [Ethotoin] | 0.244 ± 0.0096 | 0.304 ± 0.008 | 0.254 ± 0.0063 | 0.191 ± 0.009 | 0.187 ± 0.006 | 0.142 ± 0.0016 | 0.434 ± 0.031 | 0.446 ± 0.014 | 0.217 ± 0.01 | 0.243 ± 0.051 | 0.448 ± 0.012 | 0.4121 ± 0.0041 | 0.353 ± 0.017 |
| O=S(=O)(O)c1cc(O)ccc1O [Ethamsylate] | 0.252 ± 0.0066 | 0.311 ± 0.0039 | 0.258 ± 0.0087 | 0.206 ± 0.018 | 0.182 ± 0.0086 | 0.13 ± 0.0042 | 0.211 ± 0.034 | 0.391 ± 0.0046 | 0.191 ± 0.013 | 0.244 ± 0.025 | 0.525 ± 0.079 | 0.41 ± 0.015 | 0.344 ± 0.022 |
| CCN1CCCC1CNC(=O)c1cc(S(=O)(=O)CC)c(N)cc1OC (stereo not drawn) [Amisulpride] | 0.235 ± 0.0063 | 0.3 ± 0.011 | 0.253 ± 0.005 | 0.251 ± 0.025 | 0.169 ± 0.003 | 0.16 ± 0.0017 | 0.332 ± 0.093 | 0.377 ± 0.067 | 0.224 ± 0.02 | 0.239 ± 0.031 | 0.578 ± 0.046 | 0.408 ± 0.011 | 0.3237 ± 0.0029 |
| COC(=O)Nc1nc2cc(C(=O)c3ccc(F)cc3)ccc2[nH]1 [Flubendazol] | 0.249 ± 0.026 | 0.307 ± 0.032 | 0.2591 ± 0.00086 | 0.197 ± 0.028 | 0.191 ± 0.0051 | 0.141 ± 0.0081 | 0.43 ± 0.019 | 0.491 ± 0.029 | 0.2 ± 0.01 | 0.231 ± 0.03 | 0.6 ± 0.078 | 0.414 ± 0.018 | 0.435 ± 0.011 |
| CCC[C@@H]1C[C@@H](C(=O)N[C@@H]([C@H]2O[C@H](SC)[C@H](O)[C@@H](O)[C@H]2O)[C@H](C)Cl)N(C)C1 [Clindamycin hydrochloride] | 0.0527 ± 0.0012 | 0.048 ± 0.0007 | 0.04127 ± 0.0004 | 0.0497 ± 0.00055 | 0.04133 ± 0.00032 | 0.0496 ± 0.00085 | 0.0699 ± 0.0019 | 0.0715 ± 0.0033 | 0.0755 ± 0.0023 | 0.0766 ± 0.0063 | 0.0771 ± 0.0023 | 0.15 ± 0.014 | 0.0594 ± 0.0027 |
| NC(=O)OCC(O)COc1ccc(Cl)cc1 (stereo not drawn) [Chlorphensin carbamate] | 0.251 ± 0.011 | 0.287 ± 0.016 | 0.2846 ± 0.0028 | 0.245 ± 0.022 | 0.2014 ± 0.002 | 0.162 ± 0.0045 | 0.364 ± 0.046 | 0.379 ± 0.024 | 0.214 ± 0.014 | 0.279 ± 0.041 | 0.523 ± 0.01 | 0.416 ± 0.019 | 0.366 ± 0.023 |
| Cc1nnc(SCC2=C(C(=O)O)N3C(=O)[C@@H](NC(=O)Cn4cnnn4)[C@H]3SC2)s1 [Cefazolin sodium salt] | 0.286 ± 0.013 | 0.3162 ± 0.0031 | 0.24 ± 0.0064 | 0.229 ± 0.0084 | 0.183 ± 0.0062 | 0.145 ± 0.0033 | 0.313 ± 0.07 | 0.428 ± 0.0098 | 0.192 ± 0.0067 | 0.237 ± 0.019 | 0.562 ± 0.098 | 0.328 ± 0.015 | 0.363 ± 0.0051 |
| O=C(O)c1cc(=O)c2c(OCC(O)COc3cccc4oc(C(=O)O)cc(=O)c34)cccc2o1 [Cromolyn disodium salt] | 0.2571 ± 0.0016 | 0.311 ± 0.019 | 0.275 ± 0.0036 | 0.21 ± 0.014 | 0.201 ± 0.011 | 0.14 ± 0.0057 | 0.389 ± 0.04 | 0.489 ± 0.01 | 0.189 ± 0.013 | 0.228 ± 0.034 | 0.602 ± 0.064 | 0.403 ± 0.011 | 0.361 ± 0.01 |
| C[C@@H](O)[C@H]1C(=O)N2C(C(=O)O)=C(S[C@@H]3CN[C@H](C(=O)N(C)C)C3)[C@H](C)[C@H]12 [Meropenem] | 0.0404 ± 0.00057 | 0.0418 ± 0.0014 | 0.0448 ± 0.0059 | 0.0523 ± 0.0007 | 0.0817 ± 0.0057 | 0.0962 ± 0.003 | 0.138 ± 0.0038 | 0.0552 ± 0.0001 | 0.135 ± 0.0089 | 0.169 ± 0.013 | 0.0604 ± 0.0014 | 0.04557 ± 0.00025 | 0.0882 ± 0.013 |
| O=C(CCCN1CCN(c2ccccn2)CC1)c1ccc(F)cc1 [Azaperone] | 0.192 ± 0.0058 | 0.2624 ± 0.0023 | 0.294 ± 0.0053 | 0.164 ± 0.013 | 0.177 ± 0.0089 | 0.146 ± 0.0043 | 0.217 ± 0.017 | 0.326 ± 0.029 | 0.194 ± 0.0048 | 0.264 ± 0.05 | 0.395 ± 0.0085 | 0.423 ± 0.0076 | 0.304 ± 0.01 |
| CCCCC(C)(O)C/C=C/[C@H]1[C@H](O)CC(=O)[C@@H]1CCCCCCC(=O)OC (mixture of isomers) [Misoprostol] | 0.323 ± 0.014 | 0.3803 ± 0.0025 | 0.278 ± 0.0043 | 0.474 ± 0.013 | 0.193 ± 0.009 | 0.22 ± 0.013 | 0.35 ± 0.071 | 0.44 ± 0.022 | 0.332 ± 0.034 | 0.311 ± 0.044 | 0.518 ± 0.094 | 0.432 ± 0.0064 | 0.378 ± 0.013 |
| COc1ccc(C[C@@H]2c3cc(OC)c(OC)cc3CC[N@+]2(C)CCC(=O)OCCCCCOC(=O)CC[N@@+]2(C)CCc3cc(OC)c(OC)cc3[C@H]2Cc2ccc(OC)c(OC)c2)cc1OC [Cisatracurium besylate] | 0.188 ± 0.0083 | 0.307 ± 0.0083 | 0.242 ± 0.014 | 0.166 ± 0.0072 | 0.119 ± 0.0042 | 0.156 ± 0.0018 | 0.307 ± 0.04 | 0.414 ± 0.032 | 0.168 ± 0.022 | 0.209 ± 0.021 | 0.497 ± 0.054 | 0.411 ± 0.0072 | 0.304 ± 0.0097 |
| CCCCOc1ccc(OCCCN2CCOCC2)cc1 [Pramoxine hydrochloride] | 0.199 ± 0.0084 | 0.268 ± 0.018 | 0.263 ± 0.011 | 0.195 ± 0.013 | 0.146 ± 0.0024 | 0.163 ± 0.0035 | 0.362 ± 0.03 | 0.403 ± 0.022 | 0.183 ± 0.014 | 0.226 ± 0.0093 | 0.425 ± 0.028 | 0.408 ± 0.0076 | 0.332 ± 0.011 |
| CC[C@]12CCCN3CCc4c(n(c5ccccc45)[C@@](O)(C(=O)OC)C1)[C@@H]32 [Vincamine] | 0.235 ± 0.0064 | 0.276 ± 0.0046 | 0.258 ± 0.0043 | 0.193 ± 0.023 | 0.173 ± 0.0043 | 0.138 ± 0.0023 | 0.375 ± 0.011 | 0.456 ± 0.006 | 0.191 ± 0.015 | 0.266 ± 0.071 | 0.503 ± 0.059 | 0.422 ± 0.011 | 0.322 ± 0.011 |
| Nc1nc(=O)n([C@@H]2CS[C@H](CO)O2)cc1F [(-)-Emtricitabine] | 0.238 ± 0.0098 | 0.285 ± 0.0065 | 0.248 ± 0.0044 | 0.254 ± 0.061 | 0.172 ± 0.0027 | 0.147 ± 0.005 | 0.291 ± 0.092 | 0.419 ± 0.09 | 0.192 ± 0.024 | 0.218 ± 0.011 | 0.572 ± 0.0088 | 0.412 ± 0.0087 | 0.337 ± 0.012 |
| O=C1NCCN1CCN1CCC(c2cn(-c3ccc(F)cc3)c3ccc(Cl)cc23)CC1 [Sertindole] | 0.0429 ± 0.0029 | 0.04057 ± 0.00035 | 0.04073 ± 0.00025 | 0.0409 ± 0.0004 | 0.04 ± 0.0001 | 0.0443 ± 0.0027 | 0.0531 ± 0.0039 | 0.0504 ± 0.003 | 0.102 ± 0.09 | 0.0562 ± 0.012 | 0.0474 ± 0.001 | 0.167 ± 0.2 | 0.0524 ± 0.00098 |
